Data as given in paper PMC5540273 (PLoS ONE, 2017).

Columns and labels:
Settings in all cases: concentration: 1 μM, replicates: in singlicate; n = 1
[1] = tested on: PLK2
[2] = tested on: PLK3
[3] = tested on: PLK4
[4] = tested on: PRKCD
[5] = tested on: PRKCE
[6] = tested on: PRKCH
[7] = tested on: PRKCI
[8] = tested on: PRKCQ
[9] = tested on: PRKD1
[10] = tested on: PRKD2
[11] = tested on: PRKD3
[12] = tested on: PRKG1
[13] = tested on: PRKG2
[14] = tested on: T1, PRKR
T1 construct: gene EIF2AK2

[15] = tested on: PRKX
[16] = tested on: PRP4
[17] = tested on: T2, PYK2
T2 construct: gene PTK2B

[18] = tested on: QSK
[19] = tested on: RAF1
[20] = tested on: RET
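Note: KINOMEscan kinase panel screen.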

Row | Structure (SMILES) | %Inh [1] [%] | %Inh [2] [%] | %Inh [3] [%] | %Inh [4] [%] | %Inh [5] [%] | %Inh [6] [%] | %Inh [7] [%] | %Inh [8] [%] | %Inh [9] [%] | %Inh [10] [%] | %Inh [11] [%] | %Inh [12] [%] | %Inh [13] [%] | %Inh [14] [%] | %Inh [15] [%] | %Inh [16] [%] | %Inh [17] [%] | %Inh [18] [%] | %Inh [19] [%] | %Inh [20] [%]
1 | COc1cccc(NC(=O)NCCNc2ccnc(Nc3ccc(F)cc3)n2)c1 [GSK1379879] | 0 | 0 | 4 | 0 | 18 | 5 | 20 | 12 | 0 | 0 | 0 | 4 | 0 | 0 | 14 | 49 | 21 | 0 | 15 | 0
2 | CS(=O)(=O)c1cccc(CNc2nc(Nc3ccc4c(c3)CCC(=O)N4)ncc2C(F)(F)F)c1 | 29 | 31 | 51 | 4 | 0 | 0 | 13 | 0 | 0 | 0 | 4 | 0 | 0 | 0 | 0 | 30 | 26 | 0 | 0 | 90.1
3 | CNc1nccc(-c2ccc3c(N)n[nH]c3c2)n1 [GSK2206003] | 0 | 0 | 0 | 27 | 15 | 25 | 17 | 9 | 19 | 20 | 35 | 25 | 76 | 8 | 53 | 32 | 12 | 0 | 0 | 80
4 | CN(C)CCOc1ccc(-c2cc(-c3ccc(Cl)c(O)c3)c(-c3ccncc3)[nH]2)cc1.Cl.Cl [SB-684387] | 4 | 11 | 31 | 0 | 26 | 2 | 14 | 3 | 14 | 2 | 15 | 11 | 80 | 11 | 17 | 15 | 0 | 3 | 88 | 60
5 | COC(=O)Nc1nc2ccc(Oc3ccc(NC(=O)Nc4cc(C(F)(F)F)ccc4F)cc3)cc2[nH]1.Cl [GW654607] | 0 | 0 | 0 | 4 | 12 | 8 | 21 | 16 | 28 | 3 | 15 | 9 | 10 | 3 | 10 | 0 | 15 | 28 | 91.3 | 100
6 | O=C(Nc1n[nH]c2cc(-c3cccs3)ccc12)C1CC1 [SB-731284] | 9 | 28 | 29 | 17 | 11 | 0 | 0 | 0 | 0 | 0 | 7 | 8 | 22 | 0 | 0 | 7 | 0 | 44 | 9 | 0
7 | Fc1cc(Cl)ccc1Nc1ccnc2cc(-c3ccc(CN4CCOCC4)o3)ccc12 [GW560109] | 0 | 0 | 81 | 0 | 5 | 3 | 22 | 31 | 0 | 2 | 19 | 25 | 0 | 0 | 24 | 44 | 5 | 70 | 11 | 99.8
8 | Cc1ccc(NC(=O)c2cccc(N3CCCCC3)c2)cc1-c1ccc(C(=O)NCC2CC2)cc1 [GSK1917008] | 0 | 0 | 0 | 10 | 3 | 19 | 5 | 0 | 0 | 0 | 100 | 31 | 0 | 0 | 26 | 4 | 0 | 8 | 88 | 10
9 | Cc1ccc(Nc2ccnc(Nc3ccc(C)c(F)c3)n2)cc1O.Cl [GW582868] | 0 | 3 | 0 | 0 | 6 | 0 | 25 | 0 | 0 | 0 | 0 | 0 | 0 | 0 | 0 | 27 | 1 | 0 | 12 | 67
10 | Nc1ncc(-c2ccc3nccc(-c4ccncc4)c3c2)cc1S(=O)(=O)N1CCCCC1 [GSK1693850] | 30 | 27 | 0 | 15 | 31 | 36 | 9 | 0 | 0 | 4 | 23 | 7 | 0 | 3 | 27 | 0 | 28 | 1 | 18 | 13
11 | COc1cccc(C2=C(Nc3cccc(O)c3)C(=O)NC2=O)c1 [SB-390771] | 0 | 0 | 15 | 20 | 27 | 19 | 16 | 98.4 | 0 | 0 | 7 | 9 | 81 | 15 | 20 | 41 | 43 | 0 | 20 | 1
12 | Cc1cc(-c2ccnc(Nc3cccc(C#N)c3)n2)cc(C)c1O [GSK1440913] | 0 | 0 | 15 | 0 | 6 | 5 | 5 | 12 | 0 | 0 | 0 | 0 | 0 | 52 | 0 | 92.8 | 27 | 23 | 13 | 0
13 | Cc1cccc(Nc2nc(N[C@H]3CCCC[C@H]3N)ncc2C(N)=O)c1.Cl [GSK986310] | 0 | 0 | 16 | 53 | 56 | 43 | 28 | 53 | 50 | 56 | 58 | 20 | 0 | 30 | 25 | 1 | 71 | 18 | 3 | 76
14 | CSc1ccc(NC2=C(c3ccc(Cl)cc3)C(=O)NC2=O)cc1 [SB-317658] | 6 | 0 | 30 | 4 | 0 | 2 | 8 | 0 | 17 | 0 | 0 | 6 | 0 | 0 | 0 | 0 | 0 | 0 | 13 | 7
15 | Cn1cc(-c2ccc3c(c2)CCN3C(=O)Cc2cc(F)cc(F)c2F)c2c(N)ncnc21 [GSK2634140] | 0 | 0 | 0 | 0 | 0 | 17 | 0 | 20 | 100 | 0 | 0 | 0 | 0 | 2 | 16 | 21 | 12 | 0 | 18 | 5
16 | CCNC(=O)/C=C/c1n[nH]c2cc(Sc3ccccc3C(=O)NC)ccc12 | 17 | 18 | 91.9 | 6 | 3 | 0 | 5 | 0 | 3 | 14 | 0 | 14 | 2 | 0 | 3 | 0 | 0 | 0 | 0 | 80
17 | Cc1ccc(NC(=O)c2ccnc(N3CCCCC3)c2)cc1-c1ccc(C(=O)NCC2CC2)cc1 [GW775610] | 0 | 0 | 24 | 9 | 9 | 0 | 6 | 2 | 0 | 0 | 0 | 73 | 0 | 3 | 5 | 0 | 5 | 0 | 85 | 5
18 | Fc1cc(Cl)ccc1Nc1ccnc2cc(-c3ccc(CN4CCSCC4)o3)ccc12 [GW560106] | 0 | 0 | 97.6 | 14 | 13 | 21 | 23 | 0 | 24 | 19 | 0 | 27 | 66 | 3 | 1 | 29 | 0 | 63 | 12 | 98.3
19 | Cl.Cl.NCC(NC(=O)c1cc(-c2cccnc2)c(-c2ccnc3[nH]ccc23)s1)c1ccccc1 (centres unmarked) [GSK1323434] | 35 | 0 | 0 | 95.4 | 82 | 88 | 47 | 75 | 1 | 12 | 34 | 45 | 68 | 0 | 56 | 29 | 10 | 13 | 12 | 28
